Source: PubChem (several laboratories)
Shown are actives, neighbours in structure and some others; about 1.7% of the full set was active somewhere.
ARNT-TACC3 inh = ARNT/TACC3 interaction disruption; Q9Y6A5; hit rate 0.66% among 390,000; inhibition, % at 9.99 µM; AlphaScreen His-ARNT PAS-B/GST-TACC3 binding, luminescence; TACC3 fragment carries E629A point mutation;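 active = mean inhibition of replicates at least 50% and at least half of replicates each reaching 50%; inconclusive = half or more replicates reach 50% but mean below 50%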;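 note: 0% = complete ARNT plus TACC3 wells and 100% = ARNT alone without TACC3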
Vif imaging = inhibitors of HIV Vif. HEK293T cells, Vif self-association by quenched fluorescence, imaging, 24 h. inhibition, % at 7.49 µM. AID 602346. hit rate 0.35% among 340,000; in the data active = inhibition above about 50%, passing the limit was not always enough; inconclusive = no clear call, values can overlap the other calls; inactive = below about 31%
Glyco luc inh = blocks N-linked glycosylation in D54 reporter cells; D54 ERlucT glycosylation luciferase reporter, 24 h; percent of 100 nM tunicamycin response; reporter increase, % at 12.5 µM; hit rate 0.23% among 360,000;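 active = mean luciferase reporter signal, scaled so untreated is 0 and the glycosylation-blocking control 100, at or above a set limit in every replicate; inconclusive = mean reaches the limit but not every replicate does; inactive = mean below the limit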;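 note: luciferase carries N-glycosylation sites so blocking glycosylation raises the light; 0% = median of neutral control wells and 100% = median of 100 nM tunicamycin wells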
aDG glyco act = alpha-DG glycosylation activation; activation, % at 10 µM; AID 624168; hit rate 0.22% among 360,000; Pro5-aDG cells, alpha-DG glycosylation AlphaScreen (IIH6); 0% Pro5, 100% B10-LARGE cell signal;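 active = activation of at least 8% versus controls, or a plate z-score of at least 8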;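 note: Pro5 are CHO cells carrying HIG-tagged alpha-DG that lacks glycosylation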
H9c2 protect = protects H9c2 cardiomyocytes from peroxide injury. H2O2 injury protection, ATPLite, 2 h. protection from H2O2 cell death, % at 20 µM. hit rate 0.63% among 360,000. AID 588492;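 active = compounds giving at least 50% protection of heart cells from peroxide-induced death in the single-dose screen, raw or plate-pattern-corrected value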;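 note: 0% = DMSO wells with peroxide and 100% = DMSO wells without peroxide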
* marks the source's active call; other numbers are inactive results; i = inactive; ? = inconclusive; / = no result given.

SMILES	ARNT-TACC3 inh	Vif imaging	Glyco luc inh	aDG glyco act	H9c2 protect
COC1=C(Nc2ccccc2)C(=O)c2ccccc2C1=O	46*	/	-1	3	-17
C[C@H]1CN([C@@H](C)CO)C(=O)c2cc(-c3cccc(C#N)c3)cnc2O[C@@H]1CN(C)Cc1ccc(F)cc1	-8	/	/	/	/
CCOC(=O)c1[nH]c(C)c(C(=O)Nc2cc(Cl)ccc2C)c1C	-6	14	29*	0	-1
CC(=O)Nc1ccc(NC(=O)COc2ccc(-c3ccc(C#N)cc3)cc2)cc1	-2	55*	0	0	16
COc1ccccc1NC(=O)C(C)OC(=O)Cc1n[nH]c(=O)c2ccccc12 (stereo not given)	-5	-13	0	0	66*
CCCC(O)(c1ccc(Cl)cc1)C(CN1CCOCC1)c1ccccc1 (stereo not given)	46*	-14	-6	0	-2
CCOc1cccc(-c2c(C(=O)N/N=C(\C)c3ccccn3)nnn2-c2nonc2N)c1	92*	-3	-11	1	51*
COC(=O)C[C@@H]1CC[C@H]2[C@@H](COC[C@@H](O)CN2S(=O)(=O)c2ccccc2OC)O1	-2	/	/	/	/
C/C=C/c1ccc2c(c1)O[C@H](CN(C)C(=O)C1CCCCC1)[C@H](C)CN([C@H](C)CO)S2(=O)=O	5	/	/	/	/
O=C(NCc1ccccn1)Nc1cccc(NC(=O)NCc2ccccn2)c1	78*	4	-1	0	2
COc1ccc(O)c(/C=N/Nc2nc3ccccc3[nH]2)c1	-13	0	2	0	-3
N#Cc1ccc(-c2ccccc2)nc1SCC(=O)c1cccc(Cl)c1	/	i	0	0	-6
CC(C)(C)NC(=O)CSc1nc(O)cc(=O)n1-c1ccccc1	-1	94*	2	0	8
CCOC(=O)c1cc(-c2ccccc2)sc1NC(=S)Nc1cc(C)ccn1	-3	169*	1	0	6
C(=C/c1nccc2c1[nH]c1ccccc12)/c1ccc2c(c1)OCO2	-9	72*	0	0	6
Cc1cc(-c2ccccc2)nc(N/N=C/c2ccc([N+](=O)[O-])cc2)n1	2	7	-3	0	53*
COc1ccc(C(=O)Oc2cccc3cccnc23)cc1[N+](=O)[O-]	56*	8	1	1	-3
C[C@@H]1CCCCO[C@H](CN(C)C)[C@H](C)CN([C@@H](C)CO)C(=O)c2cc(NC(=O)c3ccccc3)ccc2O1	-2	/	/	/	/
CCOC(=O)N1CCc2c(sc(NC(=O)CN3CCOCC3)c2C(=O)Nc2ccccc2)C1	-6	2	-2	-1	50*
COc1cccc(/C=N/Nc2nc3ccccc3[nH]2)c1OC	0	2	-4	0	0
O=C1c2ccccc2C(=O)c2c1cccc2-n1nnc2ccccc21	-3	-6	0	0	-3
O=C(N/N=C/c1ccccc1Cl)c1ccncc1	-2	4	2	0	7
C[C@H]1CN([C@@H](C)CO)C(=O)Cc2cc(NC(=O)Nc3cccc4ccccc34)ccc2O[C@H]1CN(C)Cc1ccc(C(=O)O)cc1	24	/	/	/	/
Cc1cc(N(C)N)nc(NC(=O)NS(=O)(=O)c2ccccc2Cl)n1	59*	/	-3	0	6
C/C(=N\NC(=O)c1ccccc1)c1cc2cc([N+](=O)[O-])ccc2oc1=O	77*	-8	1	0	22
SMILES	ARNT-TACC3 inh	Vif imaging	Glyco luc inh	aDG glyco act	H9c2 protect
CCC(=O)Nc1ccc2c(c1)C(=O)N(C)C[C@@H](OC)[C@@H](C)CN(C(=O)CC)[C@@H](C)CO2	1	/	/	/	/
Cc1ccc2c(c1)NC(=O)[C@@]1(C)[C@@H](c3ccccc3)[C@H]3COc4ccccc4[C@@H]3N1C2=O	-2	0	36*	0	-11
CCOC(=O)C1=C(C)N=c2s/c(=C\c3ccncc3)c(=O)n2C1c1ccc2c(c1)OCO2 (stereo not given)	-1	-2	-3	0	55*
CC(C)NC(=O)N(C)C[C@H]1OCCCC[C@@H](C)Oc2ccc(NC(=O)c3ccncc3)cc2C(=O)N([C@H](C)CO)C[C@@H]1C	-16	/	/	/	/
O=C(CSc1nnc2ccc(-c3ccccn3)nn12)Nc1ccc(F)cc1F	-2	-7	0	0	-2
Cc1ccnc(NC(=O)C(Cc2ccccc2)NC(=O)c2ccccc2)c1 (stereo not given)	-15	-3	25*	0	5
CN(C)c1ccc2nc3ccc(=[N+](C)C)cc-3sc2c1	/	-3	-16	47*	-30
CCOC(=O)c1ccc(-c2ccc(/C=N/NC(=O)c3cncc(Br)c3)o2)cc1	/	58*	-1	0	36
O=C(C[C@H]1CC[C@H]2[C@@H](COC[C@@H](O)CN2C(=O)C2CCCC2)O1)NCc1ccncc1	11	/	/	/	/
COc1ccc(S(=O)(=O)N(C)C)cc1NC(=O)CN1CCN(C(=O)C2CC2)CC1	-9	-5	4	0	2
Cc1cc(SCC(=O)c2ccc(O)c(O)c2)n2nc(C)c(-c3ccccc3)c2n1	3	5	1	0	71*
CCOC(=O)c1ccc(-c2ccc3ncnc(NCc4csc(C)n4)c3c2)o1	/	8	2	0	68*
COc1cc(C(=O)NCCc2cn3ccccc3n2)cc(OC)c1OC	-2	-5	1	0	26
COc1ccc(CNC(=O)C[C@@H]2C=C[C@H](NC(=O)CN(C)C)[C@@H](CO)O2)cc1	-2	/	/	/	/
CCC(=O)N1CCCCN2[C@H](C1)[C@H](c1ccc(C#Cc3ccccc3)cc1)[C@@H]2CO	1	/	/	/	/
O=C(Nc1ccccc1)c1cn2ccccc2n1	41	-11	-20	0	-13
Cc1cccc(/C=C(\C(=O)O)c2ccc(S(=O)(=O)N3CCCC3)s2)c1	45*	34	-1	0	6
O=C(O)CC1S/C(=N/N=C/C=C/c2ccccc2[N+](=O)[O-])NC1=O (stereo not given)	34*	-1	5	0	-6
O=C(C[C@H]1CC[C@H](NC(=O)c2ccc(F)cc2)[C@H](CO)O1)NCCc1ccncc1	-8	/	/	/	/
NS(=O)(=O)c1cccc(NC(=O)COC(=O)CSCc2ccccc2)c1	/	2	1	0	14
COc1ccc(-c2ccc3c(c2)S(=O)(=O)c2cccc(C(=O)N4CCN(c5c(Cl)cncc5Cl)CC4)c2C3=O)cc1OC	1	0	-6	-1	66*
COc1cc(-c2cc(C(=O)N(C)Cc3ccccc3)c3ccccc3n2)cc(OC)c1OC	-1	-13	-4	0	35
C/C(=N\Nc1ccc([N+](=O)[O-])cc1)c1ccc(N)cc1	-1	-4	-1	0	2
Cc1oc(-c2ccc(Cl)cc2)nc1CN1CCC(C(=O)NCc2cccnc2)CC1	4	87*	-1	2	-8
Cc1cccc(C(=O)N/N=C/c2ccccn2)c1	54*	13	0	0	21
O=C(CCN1CCOCC1)N/N=C/c1cc(Br)cc(Br)c1O	70*	19	4	1	43
